# EPAC2 agonist: agonists of human EPAC2 (RAPGEF4); Q8WZA2; EPAC2 activation, biochemical qHTS; response scale: 100% = 6.5 mM cAMP response; Potency, µM (doses to about 154 µM), for inactives: top-dose activation, hits mostly activators; 0.079% of 360,000 active; AID 720711; note: potency is the fitted concentration of half-maximal effect; nearly all actives have a fitted effect of over 50% in size
#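 In this primary screen, activation is scored as increased exchange of BODIPY-GDP from Rap1B by 100 nM EPAC2, with 50 uM GDP as competitor. Signal is normalized to the 6.5 mM cAMP agonist control.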
# EPAC1 antagonist: blocks human EPAC1 exchange factor. O95398. EPAC1 GEF assay, Rap1b-BODIPY-GDP exchange fluorescence. Potency, µM (top dose mostly 115 µM), inactives show top-dose activity change, negative = inhibition, hits mostly inhibitors. 0.14% of 360,000 active. AID 720709;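 note: potency is the fitted concentration of half-maximal effect; plate controls were vehicle for no effect and positive control for full effect; nearly all actives have a fitted effect of over 50% in size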
# LDHA inh: LDHA (human) enzyme inhibition; activity change, % (values are at about 110 or 230 µM); purified LDHA, NADH/diaphorase-resazurin fluorescence; active compounds read low; 0.15% of 480,000 active; P00338; AID 1347041; in the data active = activity change below about -30%; inconclusive = mostly about -25% to -30%;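 note: plate controls were DMSO wells for no effect and wells without enzyme for full effect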
#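 Remaining NADH was detected by diaphorase (0.133 mg/mL) converting 37 µM resazurin to fluorescent resorufin, read at 0 and 20 minutes. The preceding 5-minute room-temperature reaction used 2 nM LDHA, 0.2 mM sodium pyruvate and 0.06 mM NADH at pH 7.4.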
# USP1-UAF1 inh: USP1/UAF1 (human) deubiquitinase inhibition; recombinant USP1/UAF1, Ub-Rhodamine cleavage fluorescence; Potency, µM (top dose mostly 57.1 µM), for inactives: top-dose activity change, negative = inhibition, usual class: inhibitors; 0.23% of 390,000 active; note: potency is the fitted concentration of half-maximal effect; % is set by controls: 0 for no effect and ±100 for the full control effect; nearly all actives have a fitted effect of over 60% in size
#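 1 nM enzyme complex + cpd, 15 min RT; start with Ub-Rho 150nM final; kinetic fluorescence ex 480/em 540, 6 reads q60 s. Buffer 50mM HEPES pH 7.8, 0.5mM EDTA, 0.1 mg/ml BSA, 1mM TCEP, 0.01% Tween-20.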
# EPAC2 antagonist: blocks human EPAC2 exchange factor; 0.18% of 360,000 active; EPAC2 GEF exchange of Rap1B-BODIPY-GDP, fluorescence; Q8WZA2; Potency, µM (highest dose often 114 µM), inactives show at the highest dose activity, negative = inhibition, actives largely listed as inhibitors; note: potency is the fitted concentration of half-maximal effect; % is set by controls: 0 for no effect and ±100 for the full control effect; nearly all actives have a fitted effect of over 45% in size
# EPAC1 agonist: EPAC1 (human) agonism | O95398 | EPAC1 agonist qHTS, biochemical assay; response scale: 100% = response to 6.5 mM cAMP | Potency, µM (doses to about 154 µM), inactives show at the top dose activation, most hits filed as activators | 0.073% of 360,000 active; note: potency is the fitted concentration of half-maximal effect; nearly all actives have a fitted effect of over 60% in size
#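 Nucleotide exchange by EPAC1 (100 nM) on Rap1B–BODIPY-GDP (250 nM) in the presence of 50 uM GDP is tracked fluorescently at 480/540 nm over 30 min. Signals are normalized to a 6.5 mM cAMP control.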
# An asterisk follows results filed as active; i = inactive; ? = inconclusive; nt = no result given; [ ] = dose if it differs, or a comment. In the library only some 0.56% were active in any assay of this set; here they are far more common. Unless noted, calls come from the whole dose curve; as a rule, active = well fitted curve in the direction sought with a large enough effect; inconclusive = small, poorly fitted or top-dose-only effect, or another doubt; inactive = no such curve, though single readings can be large; an effect the other way counts as inactive or inconclusive.
SMILES,EPAC2 agonist,EPAC1 antagonist,LDHA inh,USP1-UAF1 inh,EPAC2 antagonist,EPAC1 agonist
O=c1c2ccccc2sn1-c1ccc(Cl)cc1Cl,2%,0%,-11,-22%,11µM*,-1%
COc1cc(NC(=O)c2cnc(N)s2)cc(C(=O)Nc2cccc(C(F)(F)F)c2)c1,9%,40µM*,-4,-7%,-19%,6%
CCCCC(=O)NCc1ccc(-c2nc3ccccc3s2)cc1,nt,nt,-30*,nt,nt,nt
O=C1c2cccc3c(N4CCCCC4)ccc(c23)C(=O)N1c1ccccc1O,100µM*,4%,1,28µM*,1%,?
CC(C)n1cc(/C=C/c2cc[n+](C)cc2)c2ccccc21,?,72%,-3,32µM*,72%,100µM*
CC1CC(=O)c2c(cc3c(-c4c(O)cc(O)c5c(O)c6c(cc45)OC(C)CC6=O)c(O)cc(O)c3c2O)O1 (stereo unspecified),-22%,?,4,32µM*,26%,-20%
CCCOc1ccc(-c2nc(C#N)c(NCCN(C)C)o2)cc1,nt,nt,-32*,nt,nt,nt
O=C(O)c1ccc2c3c(cccc13)C(=O)N(c1ccccc1)C2=O,7%,-2%,3,-20%,6%,12%
Cc1cc(C)n(CCOc2ccc(Br)cc2)n1,4%,12%,0,-23%,35µM*,9%
N#Cc1c[nH]n2c(=O)cc(CSc3nnc(-c4ccccc4F)n3C3CC3)nc12,nt,nt,8,nt,nt,nt
O=C(CS(=O)(=O)c1cccc2nsnc12)NCc1ccccc1,nt,nt,-2,-23%,nt,nt
CC(C)(C)C(=O)c1sc2nc(-c3cccs3)cc(C(F)(F)F)c2c1N,-78%,26%,-1,1.3µM*,64%,4%
Nc1nc(NCCO)nc(N2CCCCCC2)c1[N+](=O)[O-],9%,-4%,-4,-12%,16%,-4%
Cc1cccc(N2C(=O)c3cccc4c(N)ccc(c34)C2=O)c1,100µM*,292%,0,28µM*,276%,89µM*
Cc1cccc(N(C)C(=O)c2cnc(N3CCOCC3)c3ccccc23)c1,nt,nt,1,nt,nt,nt
Cc1ccccc1[C@@]1(C)ON(c2ccccc2C(F)(F)F)C1=O,4%,5%,6,5%,?,1%
Cc1ccc(N2C(=O)c3cccc4c(N5CCN(C)CC5)ccc(c34)C2=O)c2cccnc12,-13%,5%,-4,28µM*,8%,22%
O=C(O)c1ccc(NC2=C/C(=N/S(=O)(=O)c3cccs3)c3ccccc3C2=O)cc1,18%,50µM*,23,5µM*,?,-18%
O=C(c1ccccc1)c1cccc2ccccc12,11%,-14%,5,-12%,13µM*,14%
CN1C2CCC1/C(=C\c1ccc(F)cc1)C(=O)/C2=C/c1ccc(F)cc1,-3%,1%,-5,-4%,2%,5%
COCC(C)NCC(=O)NC(C)CCc1ccccc1 (stereo unspecified),10%,-7%,-30*,5%,-2%,7%
COc1ccc(C(NC(=O)c2cc(OC)ccc2OC)c2ccccc2)cc1 (stereo unspecified),11%,-24%,3,-11%,45µM*,12%
C1=C(c2ccc(-c3ccccc3)cc2)Nc2ncnn2C1c1ccco1 (stereo unspecified),100µM*,11%,-1,14µM*,116%,89µM*
CC(=Nc1ccc(C)cc1C)c1sc2ccccc2c1O,?,28%,-1,35µM*,5%,29%
CN1/C(=C\C=C(C#N)C#N)C(C)(C)c2ccccc21,63µM*,-10%,-1,?,i,-19%
SMILES,EPAC2 agonist,EPAC1 antagonist,LDHA inh,USP1-UAF1 inh,EPAC2 antagonist,EPAC1 agonist
COc1ccccc1CCNC(=O)c1sc(NC2CC2)nc1C,nt,nt,-3,nt,nt,nt
O=c1cc(CN2CCN(S(=O)(=O)c3ccc4c(c3)OCCO4)CC2)c2ccc(O)cc2o1,22%,?,4,-15%,-3%,18%
O=C(CSc1nc2ccsc2c(=O)n1CC1CCC(C(=O)O)CC1)c1ccc(Cl)cc1 (stereo unspecified),19%,56µM*,-5,-5%,-14%,?
O=C1C(O)=C(c2ccccc2)C(c2ccccc2F)N1c1ccc(F)cc1 (stereo unspecified),nt,nt,-41*,nt,nt,nt
O=C(Cc1cccc2ccccc12)N/N=C/c1ccc(Sc2nc3ccccc3s2)o1,0%,1%,-5,-27%,5%,-1%
Cc1ccccc1C1=C/C(=C(\SS/C(C(=O)c2ccc(OCC(=O)O)c(Cl)c2Cl)=C2\C=C(c3ccccc3C)SS2)C(=O)c2ccc(OCC(=O)O)c(Cl)c2Cl)SS1,-1%,50µM*,-14,32µM*,71µM*,0%
CS(=O)(=O)N1CCN(C2Cc3ccccc3C2)CC1,5%,2%,-11,-11%,-2%,11%
O=C1C(Cl)=C(NCCN2CCCCC2)C(=O)c2ccccc21,12%,-5%,5,18µM*,13%,5%
Nc1cc(-c2ccccc2)nn1Cc1ccc(Cl)cc1,1%,2%,5,-21%,3%,15%
O=C1C=C(N2CCCCC2)c2ccccc2C1=O,17%,45µM*,29,7.9µM*,35µM*,17%
N=c1c(S(=O)(=O)c2ccccc2)cc2c(=O)n3ccccc3nc2n1C1CCCC1,13%,10%,-4,-23%,-13%,-1%
O=C(Nc1ccc(-c2noc(-c3ccccc3Br)n2)cc1)c1ccc(Br)o1,nt,nt,-10,nt,nt,nt
CC1=CC(C)(C)N(C(=O)CCl)c2cc(C)ccc21,6%,-9%,-5,-23%,50µM*,-5%
CCOC(=O)c1c(S(=O)(=O)N2CCCC(C(=O)Nc3cccc(C#N)c3)C2)c(C)n(C)c1C (stereo unspecified),nt,nt,-1,-21%,nt,nt
COc1cc(OC)c(OC)cc1/C=C1\Oc2cc(OCC(=O)N3Cc4ccccc4C[C@H]3C(=O)O)ccc2C1=O,17%,-27%,2,14µM*,-3%,6%
CCOC(=O)c1ccc(NC(=O)CC2SC(c3cc4ccccc4oc3=O)=NC2=O)cc1 (stereo unspecified),nt,nt,-31*,nt,nt,nt
c1cc2c3c(cccc3c1)/C(=N/OCC1CO1)C2 (stereo unspecified),nt,nt,-31*,nt,nt,nt
COc1ccccc1CN1CCN(Cc2ccc3ccccc3c2)CC1,22%,-7%,-19,-15%,1%,8%
CC(C)(C)C(=O)Oc1ccc2c(c1)O/C(=C\c1ccncc1)C2=O,nt,nt,3,nt,nt,nt
Cc1[nH]n2c(=O)cc(-c3ccc4ccccc4c3)nc2c1-c1ccccc1,nt,nt,0,nt,nt,nt
Cn1cc(S(=O)(=O)N2CCC(C(=O)Nc3cccc(F)c3)CC2)cc1C(N)=O,nt,nt,-30*,nt,nt,nt

# Screening results (PubChem BioAssay)
